Consider 22 compounds from PubChem BioAssay (Tox21).

Values joined by “and” are separate entries in the source; they are usually repeats but may differ in a detail not shown here. Identical values can stand only once. Inconclusive results are not listed. More than one record can exist for a structure, and the calls need not agree. Active and inactive are the calls of the source. Unless noted, calls come from the whole dose curve; as a rule, active = well fitted curve in the direction sought with a large enough effect in the repeat runs; inconclusive = weak or mixed curves; inactive = no such curve, though single readings can be large; an effect the other way counts as inactive or inconclusive.

The nature of experiment [1]: qHTS assay to identify small molecule antagonists of the androgen receptor (AR) signaling pathway using the MDA cell line in the presence of 0.5 nM R1881 - cell viability counter screen (AID 1259242). Note: nearly all actives have a fitted effect of over 45% in size. An outline of the steps:
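Steps: plate MDA-kb2 cells, rest 5 hr at 37C without CO2; pin in compounds in DMSO; add R1881 to 0.5 nM final; incubate 16 hr; add CellTiter-Fluor, 30 min; read fluorescence.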
(In general: In qHTS, concentration-response curves come from the screen itself.)

The target in experiment [2] is Estrogen receptor (Homo sapiens) (UniProt P03372). Kind of experiment: qHTS assay to identify small molecule antagonists of the estrogen receptor alpha (ER-alpha) signaling pathway using the BG1 cell line in the presence of 0.1 nM 17-beta-estradiol (AID 1259244). Note: nearly all actives have a fitted effect of over 50% in size. Note: potency is the fitted concentration of half-maximal effect. In a few lines:
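Antagonist mode: compounds in DMSO are pinned onto VM7Luc4E2 reporter cells, 0.1 nM final 17beta-estradiol is added, and after 22 h at 37C luciferase luminescence is measured with ONE-Glo.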

A short description of experiment [3]: qHTS assay to identify small molecule phospholipidosis (PLD) inducers (AID 1259344; active = well fitted curve in the direction sought with a large enough effect; an effect the other way counts as inactive or inconclusive). In a few lines: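 After 4 h attachment on collagen I, HepG2 cells were dosed with compound alongside LipidTOX Red, kept 24 h at 37 C, fixed, and imaged for lamellar phospholipid pits.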
Experiment [4] is described as follows: qHTS assay to identify small molecule HDAC inhibitors (AID 1259364).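 Note: wild-type HCT-116 cells with endogenous class I/II HDAC activity; top concentration of the series differs between compounds; nearly all actives have a fitted effect of over 45% in size.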 An outline of the steps:
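Cells (HCT-116, wild type) are seeded at 1,500 per well, incubated overnight, treated with compound in DMSO for 2 hr, then developed with HDAC-Glo I/II reagent for 30 min at room temperature.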

The nature of experiment [5]: qHTS assay to identify small molecule HDAC inhibitors - cell viability counter screen (AID 1259365). Note: series mostly up to about 92 µM; nearly all actives have a fitted effect of over 50% in size. In a few lines:
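Wild-type HCT-116 cells were seeded at 1,500 per well, incubated overnight at 37 C, then exposed to compounds in DMSO for 2hr. Viability was read by CellTiter-Glo luminescence after 30min at room temperature.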

A short description of experiment [6]: qHTS assay to identify small molecule agonists of the sonic hedgehog signaling (Shh) pathway - cell viability counter screen (AID 1259366). Note: nearly all actives have a fitted effect of over 50% in size. An outline of the steps: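 NIH/3T3-derived 3T3 Gli1-Luc cells (stable Gli1-responsive firefly luciferase reporter) were seeded, rested 4 hr at 37 C/5% CO2, then exposed to compounds in DMSO for 24 hr; viability was read by CellTiter-Fluor fluorescence in the same wells.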

The nature of experiment [7]: qHTS assay to identify small molecule antagonists of the sonic hedgehog signaling (Shh) pathway - cell viability counter screen (AID 1259367). Note: nearly all actives have a fitted effect of over 55% in size. An outline of the steps: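 Conditioned medium drove Shh signaling in 3T3 Gli1-Luc cells exposed to compounds at 37C and 5% CO2. Viability was determined from CellTiter-Fluor fluorescence, with reagent incubated 1 hr after 23 hr of treatment.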

Experiment [8] can be described thus: qHTS assay to identify small molecule agonists of the sonic hedgehog signaling (Shh) pathway (AID 1259368; calls by dose curve; note: series mostly up to about 92 µM; nearly all actives have a fitted effect of over 15% in size). An outline of the steps:
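Cells of a mouse NIH/3T3 clone stably expressing luciferase under the Gli1 transcriptional response element are exposed to test chemicals for 24 hr at 37 C. Pathway activation is detected as a rise in luminescence.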

Experiment [9] in a line: qHTS assay to identify small molecule antagonists of the sonic hedgehog signaling (Shh) pathway (AID 1259369; calls by dose curve; note: nearly all actives have a fitted effect of over 45% in size). In a few lines:
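Cells are plated and held 4hr at 37 C, compounds (DMSO) are pinned in, conditioned medium is added to stimulate the pathway, and after 24hr luciferase reagent is added for 30min before luminescence is read.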

The target of experiment [10] is Androgen receptor (Homo sapiens) (UniProt P10275). The experiment can be described thus: qHTS assay to identify small molecule antagonists of the androgen receptor (AR) signaling pathway using the MDA cell line in the presence of 0.5 nM R1881 (AID 1259243). Note: potency is the fitted concentration of half-maximal effect; nearly all actives have a fitted effect of over 50% in size. An outline of the steps:
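Stably transfected MDA-kb2 cells express luciferase from an MMTV promoter bearing both AR and GR response elements. Compounds plus 0.5 nM R1881 (final) were incubated 16 hr at 37C without CO2, then luminescence measured.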

Chain of Estrogen receptor (Homo sapiens) (P03372 whole entry, looked up): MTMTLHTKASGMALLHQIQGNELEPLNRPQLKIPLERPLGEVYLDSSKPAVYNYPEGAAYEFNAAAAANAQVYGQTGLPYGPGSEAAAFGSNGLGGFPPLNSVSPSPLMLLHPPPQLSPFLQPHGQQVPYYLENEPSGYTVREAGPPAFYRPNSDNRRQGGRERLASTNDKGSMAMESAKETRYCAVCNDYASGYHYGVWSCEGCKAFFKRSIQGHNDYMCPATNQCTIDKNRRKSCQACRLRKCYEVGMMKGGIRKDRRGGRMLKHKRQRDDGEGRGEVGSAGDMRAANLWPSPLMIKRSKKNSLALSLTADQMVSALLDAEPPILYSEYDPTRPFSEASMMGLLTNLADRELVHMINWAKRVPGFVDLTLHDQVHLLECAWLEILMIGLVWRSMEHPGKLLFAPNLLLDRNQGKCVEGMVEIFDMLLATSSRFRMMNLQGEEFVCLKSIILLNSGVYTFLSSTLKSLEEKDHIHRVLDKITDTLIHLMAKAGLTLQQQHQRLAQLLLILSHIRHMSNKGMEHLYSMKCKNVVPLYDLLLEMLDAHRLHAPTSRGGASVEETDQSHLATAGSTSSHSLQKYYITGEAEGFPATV
Chain of Androgen receptor (Homo sapiens) (P10275 whole entry, looked up): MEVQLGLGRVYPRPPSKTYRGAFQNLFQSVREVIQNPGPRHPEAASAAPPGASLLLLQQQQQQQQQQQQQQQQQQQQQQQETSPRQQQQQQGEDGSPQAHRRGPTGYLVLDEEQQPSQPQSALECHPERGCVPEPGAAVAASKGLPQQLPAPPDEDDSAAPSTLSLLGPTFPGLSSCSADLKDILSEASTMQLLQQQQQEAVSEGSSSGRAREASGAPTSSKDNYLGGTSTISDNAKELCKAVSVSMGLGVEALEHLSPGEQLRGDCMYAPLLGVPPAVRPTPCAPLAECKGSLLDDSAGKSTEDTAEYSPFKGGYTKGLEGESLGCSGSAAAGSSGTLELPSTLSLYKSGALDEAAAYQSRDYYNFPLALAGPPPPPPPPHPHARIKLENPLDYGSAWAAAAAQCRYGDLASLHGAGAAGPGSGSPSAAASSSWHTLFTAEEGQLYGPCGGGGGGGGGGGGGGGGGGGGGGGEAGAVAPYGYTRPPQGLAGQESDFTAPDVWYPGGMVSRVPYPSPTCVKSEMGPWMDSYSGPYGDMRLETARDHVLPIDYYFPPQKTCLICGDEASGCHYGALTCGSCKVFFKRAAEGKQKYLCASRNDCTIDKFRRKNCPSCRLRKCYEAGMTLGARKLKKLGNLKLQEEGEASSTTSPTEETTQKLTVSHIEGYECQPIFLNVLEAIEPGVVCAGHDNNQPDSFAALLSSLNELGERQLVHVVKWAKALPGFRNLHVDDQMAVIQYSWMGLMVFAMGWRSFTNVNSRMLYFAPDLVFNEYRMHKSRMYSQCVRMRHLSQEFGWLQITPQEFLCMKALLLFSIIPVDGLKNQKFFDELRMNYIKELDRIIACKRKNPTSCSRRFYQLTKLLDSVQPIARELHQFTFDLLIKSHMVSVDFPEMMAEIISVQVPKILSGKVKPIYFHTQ

Turning to `Nc1ccc([As](=O)(O)O)cc1`, the result in [1], in experiment [5] and in experiment [8] was inactive. Besides, the Potency entry in [2], in [3], in [4], in experiment [6], in experiment [7] and in experiment [9] was “inactive” in each case.

`O=C(O)CCCc1ccc(N(CCCl)CCCl)cc1`: the outcome in experiment [1], in [5] and in experiment [8] was inactive. Moreover, the Potency result in experiment [2], in [3], in [4], in experiment [7] and in experiment [9] was “inactive” throughout.

With `COP(=S)(OC)Oc1ccc(SC)c(C)c1`, the outcome in [1], in experiment [5] and in experiment [8] was inactive. The Potency result in experiment [2], in experiment [3], in [4] and in experiment [7] was “inactive” in each case.

For the compound `CCCOC(=O)c1ccccc1C(=O)OCCC`, the outcome in [1], in [5] and in experiment [8] was inactive. Further, the Potency result in experiment [2], in experiment [4], in [6] and in experiment [7] was “inactive” in each case.

As for `CC12CC1(C)C(=O)N(c1cc(Cl)cc(Cl)c1)C2=O` (configuration not stated), the outcome in experiment [1], in experiment [5] and in [8] was inactive. In addition, the Potency in experiment [10] was 1.21 µM (active) and 1.37 µM (active). The Potency entry in experiment [4] and in experiment [7] was “inactive” each time.

In the case of `O=[N+]([O-])c1cc([As](=O)(O)O)ccc1O`, the outcome in [1], in experiment [5] and in experiment [8] was inactive. In addition, the Potency entry in experiment [2], in experiment [3], in [4] and in experiment [7] was “inactive” throughout.

As to `O=C(O)COc1ccccc1`, the outcome in experiment [1], in experiment [5] and in experiment [8] was inactive. Further, the Potency entry in [2], in experiment [3], in experiment [4], in experiment [6] and in experiment [7] was “inactive” in each case.

Consider `O=C(O)Cc1ccccc1`, for which the result in [1], in experiment [5] and in experiment [8] was inactive. In addition, the Potency result in experiment [2], in experiment [3], in [4], in [6] and in experiment [7] was “inactive” in each case.

For `OC[C@@H](O)[C@H]1O[C@@H]2O[C@H](C(Cl)(Cl)Cl)O[C@@H]2[C@H]1O`, the outcome in [1], in experiment [5] and in experiment [8] was inactive. For the same compound, the Potency result in experiment [2], in experiment [3], in experiment [4], in experiment [6], in [7] and in [9] was “inactive” each time.

In the case of `Oc1c(Br)cc(Br)cc1Br`, the result in experiment [1], in experiment [5] and in experiment [8] was inactive. For the same compound, the Potency entry in experiment [2], in experiment [3], in experiment [4] and in experiment [7] was “inactive” throughout.

In the case of `ClC(Cl)c1ccccc1`, the outcome in experiment [1], in [5] and in [8] was inactive. Moreover, the Potency entry in [2], in [4], in experiment [7] and in experiment [9] was “inactive” in each case.

Regarding `O=C(O)c1cc(Oc2ccc(C(F)(F)F)cc2Cl)ccc1[N+](=O)[O-]`, the result in [1], in experiment [5] and in experiment [8] was inactive. In addition, the Potency entry in experiment [3], in experiment [4], in experiment [6] and in [7] was “inactive” each time.

As for `Nc1cccc(Cl)c1`, the result in experiment [1], in experiment [5] and in [8] was inactive. The Potency entry in experiment [2], in [4], in experiment [6], in [7] and in experiment [9] was “inactive” in each case.

`Cc1cccc(N)c1C`: the outcome in experiment [1], in experiment [5] and in [8] was inactive. In addition, the Potency result in [2], in [4], in experiment [6], in [7] and in experiment [9] was “inactive” in each case.

In the case of `NNc1ccccc1`, the result in experiment [1], in experiment [5] and in [8] was inactive. The Potency result in experiment [3], in experiment [4], in experiment [6] and in [7] was “inactive” in each case.

Regarding `Nc1ncc([N+](=O)[O-])s1`, the result in experiment [1], in experiment [5] and in [8] was inactive. The Potency entry in experiment [2], in [4], in experiment [6], in [7] and in experiment [9] was “inactive” each time.

Regarding `CCOc1ccc(N)cc1`, the outcome in [1], in [5] and in experiment [8] was inactive. Also, the Potency entry in [2], in [4], in experiment [7] and in experiment [9] was “inactive” each time.

Regarding `Cc1cc(Cl)ccc1OC(C)C(=O)O` (configuration not stated), the result in [1], in [5] and in experiment [8] was inactive. The Potency result in [2], in experiment [4], in experiment [6], in experiment [7] and in [9] was “inactive” throughout.

Regarding `FC(F)(F)c1ccc(Cl)cc1`, the result in [1], in experiment [5] and in experiment [8] was inactive. Also, the Potency entry in experiment [2], in experiment [4], in [6], in experiment [7] and in experiment [9] was “inactive” in each case.

Turning to `CN(C)C(=O)Cl`, the result in experiment [1], in [5] and in [8] was inactive. The Potency result in experiment [2], in experiment [4], in experiment [7] and in experiment [9] was “inactive” throughout.

In the case of `C=C(C)C(=O)OCC(CC)CCCC` (configuration not stated), the outcome in [1], in [5] and in experiment [8] was inactive. For the same compound, the Potency in [2] was 22.1 µM (active) and inactive. Also, the Potency result in experiment [4], in [6], in experiment [7] and in [9] was “inactive” each time.

In the case of `O=C(O)C1C(C(=O)O)C2(Cl)C(Cl)=C(Cl)C1(Cl)C2(Cl)Cl` (configuration not stated), the result in [1], in experiment [5] and in [8] was inactive. The Potency entry in [2], in experiment [4], in [6], in experiment [7] and in [9] was “inactive” each time.
